Measured values from PubChem BioAssay AID602141 (Sanford-Burnham Center for Chemical Genomics, 2011).
Among all 360,000 compounds or so, about 1,300 (0.36%) were called active. For the sample, actives were picked, then their nearest neighbours and some compounds at random. Unmarked numbers belong to inactive results.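 The calls were made as follows: active = corrected activity change at or below -50% at 5 µM; inactive = the rest.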

Test: KKLEB cell viability reduction – uHTS, fluorescence assay plates, cytotoxicity control for CF NF-kB inhibitor project, primary screen (AID 602141)
Conditions: KKLEB CF airway cells viability, ATPlite luminescence, overnight; at 5 µM; hits give low values; cells stimulated with P. aeruginosa culture filtrate

Structure (SMILES)	activity change (cytotoxicity)
NC(c1ccccc1)c1csc(NC(=O)Nc2cccc(C(F)(F)F)c2)n1 (stereo not given)	-17.2%
O=C(NCCSc1ncc(-c2ccccc2)[nH]1)c1ccco1	0.1%
O=C(CSc1nc2nccnc2c(=O)n1Cc1cccs1)Nc1ccccc1F	-10.3%
CC(C)(C)c1nc2ccccc2c(=O)n1N1C(=O)c2ccccc2C1=O	-12.6%
COc1ccc(NC(=O)C2Cc3c(-c4ccc5c(c4)OCO5)ccnc3O2)cn1 (stereo not given)	-19.2%
Cc1cccc(NC(=S)N2CCC(O)CC2)c1C	-5.6%
COc1ccc(C2=NO[C@@H]3C(=O)N(Cc4ccccc4)C(=O)[C@H]23)cc1OC	-0.3%
COC(=O)C1=C(NC(=O)C(C)(C)C)CCS1	2.3%
CCCCC(=O)Nc1c2c(nn1-c1ccc([N+](=O)[O-])cc1)CS(=O)(=O)C2	-15.2%
CN(CC(=O)NNC(=O)CNC(=O)c1ccccc1Cl)S(=O)(=O)c1ccc(Cl)cc1	-61.3% (active)
O=S(=O)(O)CCN1CCOCC1	-2.1%
O=C(Nc1ccc(S(=O)(=O)N2CCCCCC2)cc1)c1c(F)cccc1F	5.1%
COc1ccc(C)cc1NC(=O)CCCN1C(=O)NC(C)(C)C1=O	9.3%
O=C(N/N=C/c1ccccn1)c1cccc(NC(=O)c2ccc(Cl)cc2)c1	-1.1%
COc1ccc(S(=O)(=O)n2cnc3ccccc32)c(C)c1	0.5%
Cc1cc(C)c2c(=O)n3c(nc2c1)C(CC(C)C)NC(=O)c1cc2ccccc2cc1-3 (stereo not given)	-9%
COCCCNC(=O)C1CC(=O)N(CCc2ccc(F)cc2)C1 (stereo not given)	1.6%
CC(C)NC(=O)C1(C)CCCCCN1C(=O)c1ccc(-c2ccccc2)cc1 (stereo not given)	-2%
COc1cc(NC(=O)c2[nH]cnc2C(N)=O)cc(C(=O)Nc2cccc(C(F)(F)F)c2)c1	-61.7% (active)
O=C(CSc1nnc(N2CCOCC2)n1-c1cccc(F)c1)N1CCN(c2ccccn2)CC1	-2.4%
CCCOc1ccc(C(=O)C(CCC(CNCC)C(=O)c2ccc(OCCC)cc2)CNCC)cc1 (stereo not given)	-58.6% (active)
CCN(CC)CCn1c(/N=C/c2cc(Br)ccc2O)nc2ccccc21	2.8%
CC(=O)Nc1ccc(SCC(=O)NC(=O)c2ccc(Cl)cc2)cc1	8%

Structure (SMILES)	activity change (cytotoxicity)
COc1cccc(OCc2cc(/C=N/NC(=O)c3nc(Cl)c(Cl)c(N)c3Cl)ccc2OC)c1	-5.4%
CCN1CCC(O)(/C=C/c2ccc(C)cc2)C(C(=O)/C=C/c2ccc(C)cc2)C1 (stereo not given)	-73.7% (active)
CN(CC(=O)NCC(c1ccccc1)N1CCCC1)S(=O)(=O)c1ccc(Cl)cc1 (stereo not given)	16%
CC(C[N+](C)(C)C)OC(N)=O (stereo not given)	-65.7% (active)
Cc1ccc2c(c1)N(CC(=O)N1CCC(O)CC1)C(=O)CO2	7.7%
CCCNC(=O)CCn1cc(-c2ccc(OC)cc2)nc1CCN	2.3%
COc1ccc(CNc2c(CO)cnc3c2cnn3C)cc1	-62.1% (active)
O=C(CCl)Nc1ccc(Sc2ccc(NC(=O)CCl)cc2)cc1	-68.5% (active)
O=C(COC(=O)c1ccccc1NC(=O)c1ccco1)Nc1ccc2c(c1)OC(F)(F)O2	-4.2%
Cc1ccc(S(=O)(=O)N(CC(=O)Nc2cccc([N+](=O)[O-])c2)Cc2ccc(Cl)cc2)cc1	10.5%
Cc1cccc(-n2ncc(Cl)c(Cl)c2=O)c1	-97.1% (active)
CCNC(=O)CC1C(=O)N(c2ccc(F)cc2)C(=O)N1CCc1sccc1C (stereo not given)	15.4%
O=S(=O)(c1ccccc1)c1nc(Cc2ccccc2)oc1N1CCOCC1	-0.9%
COc1ccc(S(=O)(=O)NC(CC(=O)NCc2ccccc2OC)c2ccco2)cc1 (stereo not given)	5%
CCOC(=O)C1CCCN(C(=O)C2CCN(c3nnc(-n4cccc4)s3)CC2)C1 (stereo not given)	-8.3%
COC(=O)c1sc(-c2ccc(C(C)(C)C)cc2)cc1NC(=O)/C=C/C(=O)O	-51.8% (active)
CC[C@]12c3[nH]c4cc(CCC(=O)N(C)C)ccc4c3CCN1C(=O)[C@@H](CC(=O)NCCCn1ccnc1)C[C@@H]2C(=O)N1CCN(C(=O)C2CC2)CC1	0.6%
COc1ccccc1CNC(=O)COC(=O)c1sc(C)nc1C	5.6%
C[C@@H]1CN([C@H](C)CO)C(=O)c2cc(NC(=O)NC3CCCCC3)ccc2O[C@H]1CN(C)S(C)(=O)=O	2.2%
COCCNC(=O)C1(C)CCCN(Cc2cccc(F)c2)C1 (stereo not given)	6.2%
COc1c(C=O)c(CCN(C)C(=O)c2ccc(F)cc2)cc2c1OCO2	-9%
COC(=O)c1sc(NC(=O)c2ccc(OC)cc2OC)nc1C	-66.8% (active)
Oc1ccc(Br)cc1/C=N/Nc1ccccn1	-94.7% (active)

Structure (SMILES)	activity change (cytotoxicity)
COC(=O)C1CCCCN1C(=O)c1ccc(OC2CCN(C(C)=O)CC2)c(OC)c1 (stereo not given)	2.5%
CCc1nc2ccc(C(=O)N3CCC(O)(Cc4ccccc4)CC3)cn2c1N(C)C(=O)Cc1ccccc1	-15.5%
O=C(NCC(F)(F)F)c1ccc(S(=O)(=O)NCCc2ccc3c(c2)OCCO3)cc1	19.2%
Cc1cccc(CS(=O)(=O)c2ncc(Cl)c(C(=O)Nc3ccc(F)cc3)n2)c1	-15.9%
Cn1c(CCNS(=O)(=O)c2ccc(F)cc2)nnc1SCc1cccnc1	-4.1%
Cc1noc(C)c1C(=O)OC(C)C(=O)Nc1ccc2c(c1)OCO2 (stereo not given)	1.3%
COc1ccc(C(CC(=O)Nc2ccc(C)cc2)NC(=O)C(F)(F)F)cc1 (stereo not given)	6.9%
COc1cc(NS(=O)(=O)c2ccc(NC(=S)NC(=O)c3ccc(Br)cc3)cc2)ncn1	1%
CCN1CCC2(CC1)N=C(c1ccc(F)cc1)C(=S)N2C(=O)c1ccc(C)cc1	2.3%
C=C(C)C(=O)O[C@H]1C/C(C)=C\C(=O)/C=C(\C)[C@H](O)[C@@H]2OC(=O)C(=C)[C@@H]21	-78.6% (active)
Fc1ccc(OCc2nn3c(Cn4nnc5ccccc54)nnc3s2)cc1	-11.4%
COc1ccc(CC(=O)Nc2ccc(-c3nnc(-c4ccc(C)cc4)o3)cc2)cc1	-56.3% (active)
COc1cccc2c1C(=O)c1c(O)c3c(c(O)c1C2=O)CC(O)(C(C)=NNC(=O)c1ccc(Cl)c(Cl)c1)CC3OC1CC(N)C(O)C(C)O1 (stereo not given)	-53.3% (active)
Fc1ccc(-c2ccc(CNCc3ccccn3)o2)cc1Cl	5.4%
Clc1ccc(COn2c(-c3ccc(Cl)cc3Cl)nc3ncccc32)cc1	1.3%
COc1cc(C(=O)N(C)Cc2cccc(OC)c2OC)ccc1OCC(=O)Nc1cccc(C(F)(F)F)c1	7.7%
COc1ccc(NS(=O)(=O)c2ccc(N3CCOCC3)c(NC(=O)/C=C/C(=O)O)c2)cc1	17.8%
O=C1CN(C(=O)c2ccccc2F)C(c2ccc(F)cc2)c2cc(F)ccc2N1 (stereo not given)	11.6%
CN(C)c1ccc(C(=S)N2CCN(C(=S)Nc3ccc(Cl)cc3)CC2)cc1	5.1%
O=S(=O)(Nc1ccccc1N1CCOCC1)c1ccc(Cl)s1	1.7%
CCOC(=O)c1cnc(COc2ccccc2Cl)[nH]c1=O	4.6%
COc1ccc(C2SCCN2S(=O)(=O)c2ccccc2)cc1OC (stereo not given)	-14.9%
CC(C)C[C@H]1CN=C(Nc2ccccc2)N1CC1CCCCC1	3.3%

Structure (SMILES)	activity change (cytotoxicity)
CC(C)CCOc1ccc(C(=O)C[N+]2(C)CCOCC2)cc1	1.8%
c1ccc(CSc2ncnc3c2sc2nc(N4CCOCC4)c4c(c23)CCCC4)cc1	-51% (active)
C=CCOc1nc2c(c(=O)n(C)c(=O)n2C)n1Cc1ccc(Cl)cc1Cl	9.5%
CN(CC(=O)NCCc1ccccn1)S(=O)(=O)c1ccc(Cl)cc1	10.8%
Cc1ccc(-c2cc(N)on2)cc1	-5.6%
O=C(CCN1CCCCC1)N=Nc1c(O)[nH]c2ccccc12	-4.3%
COc1ccccc1NC(=O)CSc1nnc(CNC(=O)c2ccccc2F)o1	-0.3%
COc1ccc(CN(C(=O)c2cccs2)c2nccs2)cc1OC	5.6%
O=C1/C(=C\c2ccc([N+](=O)[O-])cc2)CS(=O)(=O)C/C1=C/c1ccc([N+](=O)[O-])cc1	-101% (active)
CC(C)CCn1c(=O)c2c(nc3n2CCCN3Cc2ccccc2)n(C)c1=O	-20.8%
O=C(Nc1cccc(Cl)c1)Nc1ccccc1NS(=O)(=O)c1cccs1	13.5%
CO[C@@H]1[C@@H](OC(N)=O)[C@@H](O)C(Oc2ccc3c(O)c(NC(=O)c4ccc(O)c(CC=C(C)C)c4)c(=O)oc3c2C)OC1(C)C (stereo not given in full)	44.1%
Cc1ccc(C(NC(=O)C2CCN(CCOc3ccc(Cl)cc3Cl)CC2)c2ccccn2)cc1 (stereo not given)	-0.6%
CSc1ccc(CNC(=O)c2ccc(NC(=O)C3=CSCCO3)cc2)cc1	-31.3%
COc1cccc(NCCC(=O)c2cccc([N+](=O)[O-])c2)c1	1.2%
O=C(Cc1ccc(Cl)c(Cl)c1)Nc1ccc(SC(F)F)cc1	-64.7% (active)
O=C(NC(Nc1nc2ccc([N+](=O)[O-])cc2s1)(C(F)(F)F)C(F)(F)F)c1ccccc1	-70.6% (active)
O=C(COC(=O)/C(=C/c1cccs1)c1cccs1)NCc1ccccc1Cl	4.5%
O=C(NCc1cccnc1)c1nc(-c2cccs2)no1	-11.3%
CCC/C(O)=C1\C(=O)CC(C)(C)CC1=Nc1ccccc1OC	21.9%
CC(=O)OC(C)C[N+](C)(C)C (stereo not given)	3.7%
